# Source: PubChem BioAssay
# For part of these data: Results with a measured potency or affinity are listed apart. Activity calls are given as the source filed them.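 Rule for the calls, unless noted: active = calcium signal cut by more than 3 SD below the full-agonist control yet still positive, in both repeats and the earlier primary screen; inactive = the rest.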
# Tests used:
# [1] = test system: TRPC4 beta (transient receptor potential cation channel C4), mouse; assay: TRPC4 cation channel opening, retest – cell-based, Fluo4 calcium, HEK293 TRPC4beta/mu-opioid, duplicates, 10 µM, confirmation (AID 2426;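 active = fluorescence ratio normalized to control raised more than 50% in primary screen plus both repeat runs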); details: Fluo4 calcium fluorescence, at 10 µM; hits give high values
# [2] = test system: transient receptor potential cation channel C4 beta (TRPC4), mouse; assay: TRPC4 cation channel opening, second retest – cell-based, second round, Fluo4, HEK293 TRPC4beta/mu-opioid, 1 µM, confirmation (AID 2461;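 active = primary screen active and over 50% activation in each of two duplicate runs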); details: Fluo4 calcium fluorescence, at 1 µM; hits give high values
# [3] = test system: TRPC4 (transient receptor potential cation channel C4 beta), mouse; assay: potentiation of DAMGO EC20 TRPC4 response – cell-based, second round, Fluo-4, HEK293 TRPC4beta/mu-opioid, 1 µM, confirmation (AID 2554;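 active = primary screen hit whose fluorescence ratio, in both repeats, exceeds the weak agonist control mean by 3 SD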); details: DAMGO EC20, Fluo-4 calcium flux, at 1 µM; hits give high values
# [4] = test system: TRPC4 beta (transient receptor potential cation channel C4), mouse; assay: potentiation of DAMGO EC20 TRPC4 response – cell-based, Fluo-4, HEK293 TRPC4beta/mu-opioid, confirmation (AID 2555;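 active = primary screen hit whose calcium fluorescence ratio, in both repeats, exceeds the weak agonist control mean by 3 SD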); details: DAMGO EC20, Fluo-4 calcium flux, at 10 µM; hits give high values
# [5] = target: Short transient receptor potential channel 4 (Mus musculus) (UniProt Q9QUQ5); assay: blockers of DAMGO-evoked TRPC4 calcium flux – cell-based, Fluo4, HEK293 TRPC4beta/mu-opioid, confirmation (AID 2636); details: at 10 µM; hits give high values
# Sequence of Short transient receptor potential channel 4 (Mus musculus) (Q9QUQ5 whole entry, looked up): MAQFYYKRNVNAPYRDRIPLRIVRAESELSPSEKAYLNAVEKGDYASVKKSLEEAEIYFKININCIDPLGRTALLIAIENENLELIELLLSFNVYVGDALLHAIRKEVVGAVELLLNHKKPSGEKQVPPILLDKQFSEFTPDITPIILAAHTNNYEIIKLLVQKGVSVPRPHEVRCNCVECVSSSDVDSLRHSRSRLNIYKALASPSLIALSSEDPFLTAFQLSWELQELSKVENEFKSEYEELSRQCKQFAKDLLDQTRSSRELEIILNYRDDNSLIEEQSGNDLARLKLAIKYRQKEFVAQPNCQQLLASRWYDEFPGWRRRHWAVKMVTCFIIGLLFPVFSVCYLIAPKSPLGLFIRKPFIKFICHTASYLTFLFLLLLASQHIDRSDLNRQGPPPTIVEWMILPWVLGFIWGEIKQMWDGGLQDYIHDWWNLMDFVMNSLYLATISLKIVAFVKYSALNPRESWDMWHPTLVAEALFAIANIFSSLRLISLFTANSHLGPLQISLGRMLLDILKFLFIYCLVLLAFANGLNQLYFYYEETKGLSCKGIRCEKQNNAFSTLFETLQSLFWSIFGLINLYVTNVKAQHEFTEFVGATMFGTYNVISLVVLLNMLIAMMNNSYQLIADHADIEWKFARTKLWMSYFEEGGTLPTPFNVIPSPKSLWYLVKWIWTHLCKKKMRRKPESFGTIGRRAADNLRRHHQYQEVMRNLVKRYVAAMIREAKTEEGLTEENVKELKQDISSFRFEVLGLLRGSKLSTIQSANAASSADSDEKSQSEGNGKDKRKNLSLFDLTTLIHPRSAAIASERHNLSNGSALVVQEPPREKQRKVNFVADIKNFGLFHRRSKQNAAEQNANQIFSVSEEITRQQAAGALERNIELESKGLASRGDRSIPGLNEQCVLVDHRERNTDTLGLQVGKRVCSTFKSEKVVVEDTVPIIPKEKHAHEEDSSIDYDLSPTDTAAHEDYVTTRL
# [6] = target: Short transient receptor potential channel 4 (Mus musculus) (UniProt Q9QUQ5); assay: blockers of DAMGO-evoked TRPC4 calcium flux – cell-based, second round, Fluo4, HEK293 TRPC4beta/mu-opioid, 1 µM, confirmation (AID 2637;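 active = calcium signal ratio cut to more than 3 SD under the fully stimulated control mean yet still positive, in both repeats and the primary screen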;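 for inhibition: percent of integrated ratio relative to wells lacking test compound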); details: at 1 µM; hits give high values
# [7] = target: Short transient receptor potential channel 4 (Mus musculus) (UniProt Q9QUQ5); assay: calcium entry via TRPC4 opening agents – cell-based, HEK293 TRPC4/mu-opioid, Fluo-4 calcium, dose response (AID 434937;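 active = primary screen activator hit with a dose response curve and TRPC4 channel activation at any tested dose; inactive = no activation, no dose response, or not a primary hit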)
# [8] = target: Short transient receptor potential channel 4 (Mus musculus) (UniProt Q9QUQ5); assay: potentiation of DAMGO-evoked TRPC4 calcium signal – cell-based, HEK293 TRPC4/mu-opioid, Fluo-4 calcium, EC20 DAMGO, dose response (AID 434941;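 active = earlier screen potentiator hit that boosts the TRPC4 ion channel at some dose, with a dose response; inactive = no potentiation, no dose response, or not a prior hit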;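 note: calcium entry triggered by an EC20 dose of DAMGO at the co-expressed mu-opioid receptor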)
# [9] = target: Short transient receptor potential channel 4 (Mus musculus) (UniProt Q9QUQ5); assay: block of DAMGO-driven TRPC4 calcium entry – cell-based, HEK293 TRPC4/mu-opioid, Fluo-4 calcium, dose response (AID 434942;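 active = primary screen inhibitor hit that blocks the TRPC4 channel at some tested dose, yielding a dose curve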)
# [10] = target: Short transient receptor potential channel 6 (Mus musculus) (UniProt Q61143); assay: TRPC6 blockade by TRPC4 inhibitor hits – cell-based, HEK293, membrane potential dye, duplicate, selectivity assay for TRPC4 inhibitor project, confirmation (AID 434948;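 active = active in primary screen and both duplicates, each dropping signal beyond three positive-control SD with fluorescence still positive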); details: HEK293 TRPC6, membrane potential dye fluorescence, at 10 µM, stimulated with maximal-effect acetylcholine; hits give high values
# Sequence of Short transient receptor potential channel 6 (Mus musculus) (Q61143 whole entry, looked up): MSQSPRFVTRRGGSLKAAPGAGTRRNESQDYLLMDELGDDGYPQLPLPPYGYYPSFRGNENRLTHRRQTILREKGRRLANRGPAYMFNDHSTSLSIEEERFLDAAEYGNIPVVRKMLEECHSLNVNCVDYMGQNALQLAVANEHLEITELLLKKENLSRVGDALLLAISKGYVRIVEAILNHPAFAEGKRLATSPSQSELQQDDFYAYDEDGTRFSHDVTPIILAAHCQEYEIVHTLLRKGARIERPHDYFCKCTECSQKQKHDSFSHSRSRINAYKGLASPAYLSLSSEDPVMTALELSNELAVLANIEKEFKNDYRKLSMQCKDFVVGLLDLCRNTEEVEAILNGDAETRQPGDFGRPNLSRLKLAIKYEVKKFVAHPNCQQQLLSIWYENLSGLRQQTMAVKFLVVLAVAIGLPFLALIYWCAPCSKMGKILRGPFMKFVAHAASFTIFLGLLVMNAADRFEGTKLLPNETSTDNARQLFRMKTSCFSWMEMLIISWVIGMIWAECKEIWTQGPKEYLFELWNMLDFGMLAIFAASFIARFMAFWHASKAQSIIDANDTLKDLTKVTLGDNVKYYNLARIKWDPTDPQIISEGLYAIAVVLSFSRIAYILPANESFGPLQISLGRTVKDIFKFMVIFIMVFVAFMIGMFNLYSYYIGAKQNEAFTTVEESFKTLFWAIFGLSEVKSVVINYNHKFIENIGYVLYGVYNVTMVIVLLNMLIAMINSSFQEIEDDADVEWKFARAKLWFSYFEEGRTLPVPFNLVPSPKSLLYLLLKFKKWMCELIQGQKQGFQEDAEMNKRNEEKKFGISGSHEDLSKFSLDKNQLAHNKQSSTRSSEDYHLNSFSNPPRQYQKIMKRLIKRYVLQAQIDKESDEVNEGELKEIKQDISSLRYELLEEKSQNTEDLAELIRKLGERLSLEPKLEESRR
# [11] = target: Short transient receptor potential channel 6 (Mus musculus) (UniProt Q61143); assay: TRPC6 opening by TRPC4 activator hits – cell-based, HEK293, membrane potential dye, duplicate, selectivity assay for TRPC4 activator project, confirmation (AID 434950;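 active = membrane potential signal rise above negative control mean plus 3 SD in both duplicates, also active in the earlier TRPC4 screen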); details: HEK293 TRPC6, membrane potential fluorescence, at 10 µM; activation: hits give high values; outcome: activation
# [12] = target: Short transient receptor potential channel 6 (Mus musculus) (UniProt Q61143); assay: positive modulators of mouse TRPC6 channel – HEK293 cells, membrane potential dye, duplicate, selectivity assay for TRPC4 potentiator project, confirmation (AID 434952;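 active = compound raising the membrane signal above positive-control mean plus 3 SD in both repeats, and a primary screen hit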); details: HEK293 TRPC6, membrane potential dye fluorescence, at 10 µM, maximal acetylcholine added after compound; hits give high values
# [13] = target: Short transient receptor potential channel 4 (Mus musculus) (UniProt Q9QUQ5); assay: calcium flux activators in TRPC4/5HT1a cells, counter-screen for TRPC4 activator project, cell-based, second counter screen, HEK293 TRPC4/5HT1a, Fluo-4 (AID 434977;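 active = calcium signal rise above buffer-control mean plus 5 SD in both duplicates, and also a hit in the primary screen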); details: Fluo-4 calcium flux, at 10 µM; hits give high values
# [14] = serotonin-gated TRPC4 signal block – cell-based, second counter screen, HEK293 TRPC4/5HT1a, Fluo-4, counter-screen for TRPC4 inhibitor project, confirmation (AID 434978;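 active = primary screen active whose calcium signal fell more than 3 SD beyond the full-serotonin control mean in both duplicate plates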;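 for outcome: serotonin given first at submaximal then at maximal dose after compound preincubation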); details: Fluo-4 calcium flux, at 10 µM, serotonin added to trigger calcium flux; hits give high values
# [15] = test system: TRPC4 (mouse), co-expressed with 5HT1a in HEK293; assay: enhancement of serotonin-evoked TRPC4 response – cell-based, second counter screen, HEK293 TRPC4/5HT1a, Fluo-4, counter-screen for TRPC4 potentiator project, confirmation (AID 434979;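 active = signal rise over 3 SD above mean of control wells given weak agonist, in both repeats and first screen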); details: Fluo-4 calcium flux, at 10 µM, serotonin added at its EC20 dose; hits give high values
# [16] = nonspecific calcium rise without TRPC4 – cell-based, HEK293 mu-opioid receptor line, counter-screen for TRPC4 activator project, confirmation (AID 449723;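 active = hit in primary screen, with calcium signal over 5 SD above buffer well mean in both duplicates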;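 note: counter screen cells carry the mu-opioid receptor alone and lack TRPC4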); details: HEK293 mu-opioid cells, Fluo-4 calcium fluorescence, at 10 µM; hits give high values
# [17] = nonspecific potentiation of DAMGO calcium response – cell-based, HEK293 mu-opioid receptor line, counter-screen for TRPC4 allosteric potentiator project, confirmation (AID 449724;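 active = calcium signal rise more than 3 SD above the low-dose agonist control mean, in both duplicate plates and the primary screen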); details: HEK293 mu-opioid receptor cells, Fluo-4 calcium flux, at 10 µM, compound added before EC20 DAMGO stimulus; hits give high values
smiles,measurement,setting,value
CN1CCN(CCCNC(=O)CN2C(=O)COc3ccccc32)CC1,outcome,[1],inactive
same,outcome,[2],inactive
same,outcome,[3],inactive
same,outcome,[4],inactive
same,inhibition,[5],77% (active)
same,outcome,[6],inactive
same,outcome,[7],inactive
same,outcome,[8],inactive
same,outcome,[9],inactive
same,outcome,[10],inactive
same,outcome,[11],inactive
same,outcome,[12],inactive
same,outcome,[13],inactive
same,outcome,[14],inactive
same,outcome,[15],inactive
same,outcome,[16],inactive
same,outcome,[17],inactive
COc1cc(/C=C2\C(=O)ON=C2c2ccccc2)cc(Cl)c1O,outcome,[1],inactive
same,outcome,[2],inactive
same,outcome,[3],inactive
same,outcome,[4],inactive
same,inhibition,[5],76% (active)
same,outcome,[6],inactive
same,outcome,[7],inactive
same,outcome,[8],inactive
same,outcome,[9],inactive
same,outcome,[10],inactive
same,outcome,[11],inactive
same,outcome,[12],inactive
same,outcome,[13],inactive
same,outcome,[14],inactive
same,outcome,[15],inactive
same,outcome,[16],inactive
same,outcome,[17],inactive
CC(C)Oc1cc(N)c(Cl)cc1Cl,outcome,[1],inactive
same,outcome,[2],inactive
same,outcome,[3],inactive
same,outcome,[4],inactive
same,outcome,[5],inactive
same,outcome,[6],inactive
same,outcome,[7],inactive
same,outcome,[8],inactive
same,outcome,[9],inactive
same,outcome,[10],inactive
same,outcome,[11],inactive
same,outcome,[12],inactive
same,outcome,[13],inactive
same,outcome,[14],inactive
same,outcome,[15],inactive
same,outcome,[16],inactive
same,outcome,[17],inactive
Cc1ccc(NS(=O)(=O)c2cc(N)ccc2Cl)c(C)c1,outcome,[1],inactive
same,outcome,[2],inactive
same,outcome,[3],inactive
same,outcome,[4],inactive
same,outcome,[5],inactive
same,outcome,[6],inactive
same,outcome,[7],inactive
same,outcome,[8],inactive
same,outcome,[9],inactive
same,outcome,[10],inactive
same,outcome,[11],inactive
same,outcome,[12],inactive
same,outcome,[13],inactive
same,outcome,[14],inactive
same,outcome,[15],inactive
same,outcome,[16],inactive
same,outcome,[17],inactive
Cc1ccc(Cl)cc1N1CCN(Cc2nc3c(c(=O)[nH]c(=O)n3C)n2Cc2ccccc2F)CC1,outcome,[1],inactive
same,outcome,[2],inactive
same,outcome,[3],inactive
same,outcome,[4],inactive
same,outcome,[5],inactive
same,outcome,[6],inactive
same,outcome,[7],inactive
same,outcome,[8],inactive
same,outcome,[9],inactive
same,outcome,[10],inactive
same,outcome,[11],inactive
same,outcome,[12],inactive
same,outcome,[13],inactive
same,outcome,[14],inactive
same,potentiation,[15],25.8% (active)
same,outcome,[16],inactive
same,outcome,[17],inactive
Cc1cc(NC(=O)C(C)SCC(=O)N(Cc2ccccc2)c2ccccc2)no1 (stereo not given),outcome,[1],inactive
same,outcome,[2],inactive
same,outcome,[3],inactive
same,outcome,[4],inactive
same,inhibition,[5],90% (active)
same,outcome,[6],inactive
same,outcome,[7],inactive
same,outcome,[8],inactive
same,outcome,[9],inactive
same,outcome,[10],inactive
same,outcome,[11],inactive
same,outcome,[12],inactive
same,outcome,[13],inactive
same,inhibition,[14],25.3% (active)
same,outcome,[15],inactive
same,outcome,[16],inactive
same,outcome,[17],inactive
COc1ccccc1C1/C(=C(\O)c2ccc3c(c2)OCCO3)C(=O)C(=O)N1Cc1cccnc1 (stereo not given),outcome,[1],inactive
same,outcome,[2],inactive
same,outcome,[3],inactive
same,outcome,[4],inactive
same,inhibition,[5],82% (active)
same,inhibition,[6],63% (active)
same,outcome,[7],inactive
same,outcome,[8],inactive
same,outcome,[9],inactive
same,outcome,[10],inactive
same,outcome,[11],inactive
same,outcome,[12],inactive
same,outcome,[13],inactive
same,inhibition,[14],41.7% (active)
same,outcome,[15],inactive
same,outcome,[16],inactive
same,outcome,[17],inactive
CCCCN(C)C(=O)Cn1ncc2c3ccccc3n(CCC)c2c1=O,outcome,[1],inactive
same,outcome,[2],inactive
same,outcome,[3],inactive
same,potentiation,[4],37% (active)
same,outcome,[5],inactive
same,outcome,[6],inactive
same,outcome,[7],inactive
same,outcome,[8],inactive
same,outcome,[9],inactive
same,outcome,[10],inactive
same,outcome,[11],inactive
same,outcome,[12],inactive
same,outcome,[13],inactive
same,outcome,[14],inactive
same,potentiation,[15],42.7% (active)
same,outcome,[16],inactive
same,outcome,[17],inactive
Cc1cc(C(=O)CN2C(=O)C(=O)N(CC(C)C)C2=O)c(C)n1-c1ccccc1F,outcome,[1],inactive
same,outcome,[2],inactive
same,outcome,[3],inactive
same,outcome,[4],inactive
same,outcome,[5],inactive
same,outcome,[6],inactive
same,outcome,[7],inactive
same,outcome,[8],inactive
same,outcome,[9],inactive
same,outcome,[10],inactive
same,outcome,[11],inactive
same,outcome,[12],inactive
same,outcome,[13],inactive
same,outcome,[14],inactive
same,potentiation,[15],35.1% (active)
same,outcome,[16],inactive
same,outcome,[17],inactive
CC(C(=O)c1ccc(Br)cc1)[n+]1cccc(NC(=O)c2ccccc2)c1 (stereo not given),outcome,[1],inactive
same,outcome,[2],inactive
same,outcome,[3],inactive
same,outcome,[4],inactive
same,outcome,[5],inactive
same,outcome,[6],inactive
same,outcome,[7],inactive
same,outcome,[8],inactive
same,outcome,[9],inactive
same,outcome,[10],inactive
same,outcome,[11],inactive
same,outcome,[12],inactive
same,outcome,[13],inactive
same,outcome,[14],inactive
same,outcome,[15],inactive
same,outcome,[16],inactive
same,outcome,[17],inactive
Cc1cc(C)c(C)c(S(=O)(=O)NCc2ccco2)c1C,outcome,[1],inactive
same,outcome,[2],inactive
same,outcome,[3],inactive
same,outcome,[4],inactive
same,outcome,[5],inactive
same,outcome,[6],inactive
same,outcome,[7],inactive
same,outcome,[8],inactive
same,outcome,[9],inactive
same,outcome,[10],inactive
same,outcome,[11],inactive
same,outcome,[12],inactive
same,outcome,[13],inactive
same,outcome,[14],inactive
same,potentiation,[15],28.1% (active)
same,outcome,[16],inactive
same,outcome,[17],inactive
CC(=O)c1ccc(OCC(O)CN2CCN(S(=O)(=O)c3c(C)cc(C)cc3C)CC2)cc1 (stereo not given),outcome,[1],inactive
same,outcome,[2],inactive
same,potentiation,[3],20% (active)
same,potentiation,[4],23% (active)
same,outcome,[5],inactive
same,outcome,[6],inactive
same,outcome,[7],inactive
same,outcome,[8],inactive
same,outcome,[9],inactive
same,outcome,[10],inactive
same,outcome,[11],inactive
same,outcome,[12],inactive
same,outcome,[13],inactive
same,outcome,[14],inactive
same,potentiation,[15],27.2% (active)
same,outcome,[16],inactive
same,outcome,[17],inactive
COC(=O)[C@@]12CCCN1[C@H](c1ccc(-c3ccc(OC)cc3)cc1)[C@@H]1C(=O)N(C)C(=O)[C@@H]12,outcome,[1],inactive
same,outcome,[2],inactive
same,outcome,[3],inactive
same,potentiation,[4],32% (active)
same,outcome,[5],inactive
same,outcome,[6],inactive
same,outcome,[7],inactive
same,outcome,[8],inactive
same,outcome,[9],inactive
same,outcome,[10],inactive
same,outcome,[11],inactive
same,outcome,[12],inactive
same,outcome,[13],inactive
same,outcome,[14],inactive
same,potentiation,[15],111% (active)
same,outcome,[16],inactive
same,outcome,[17],inactive
CSc1nnc(Cc2sc(-c3ccccc3)nc2-c2ccccc2)o1,outcome,[1],inactive
same,outcome,[2],inactive
same,outcome,[3],inactive
same,outcome,[4],inactive
same,outcome,[5],inactive
same,outcome,[6],inactive
same,outcome,[7],inactive
same,outcome,[8],inactive
same,outcome,[9],inactive
same,outcome,[10],inactive
same,outcome,[11],inactive
same,outcome,[12],inactive
same,outcome,[13],inactive
same,outcome,[14],inactive
same,potentiation,[15],23.3% (active)
same,outcome,[16],inactive
same,outcome,[17],inactive
CC1(C)CC(=O)C(C=NCCN2CCN(C(=O)CCl)CC2)=C(O)C1,outcome,[1],inactive
same,outcome,[2],inactive
same,outcome,[3],inactive
same,outcome,[4],inactive
same,outcome,[5],inactive
same,outcome,[6],inactive
same,outcome,[7],inactive
same,outcome,[8],inactive
same,outcome,[9],inactive
same,outcome,[10],inactive
same,outcome,[11],inactive
same,outcome,[12],inactive
same,outcome,[13],inactive
same,outcome,[14],inactive
same,outcome,[15],inactive
same,outcome,[16],inactive
same,outcome,[17],inactive
